According to PubChem BioAssay (EPA / NIEHS):
Calls of active or inactive are those of the source. How the source made its calls: active means hit-call score of the fitted dose curve at least 0.9, where 1 is the maximum; inactive means score below 0.9.

What was measured:
[1] = ATG_CRE_CIS: Attagene CIS-FACTORIAL HepG2 Assay for human cAMP Responsive Element (CRE) binding protein 3 (AID 2282926); conditions: HepG2 CRE cis-reporter, Attagene multiplexed mRNA; actives raise or lower the signal
Method in brief: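 Endogenous CRE-binding activity in HepG2 is reported through a cis-regulated transfected reporter. Following a day of exposure, mRNA levels are determined by reverse transcription PCR and fluorescent fragment analysis; fits run in both directions versus DMSO.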

[2] = target: CCAAT/enhancer-binding protein beta (Homo sapiens) (UniProt P17676); test: ATG_C_EBP_CIS: Attagene CIS-FACTORIAL HepG2 Assay for human CCAAT/Enhancer Binding Protein (C/EBP) beta (AID 2282927); conditions: HepG2 Attagene cis-factorial transcription factor reporter; actives raise or lower the signal
Sequence of CCAAT/enhancer-binding protein beta (Homo sapiens) (P17676 whole entry, looked up, the tested form may be a part): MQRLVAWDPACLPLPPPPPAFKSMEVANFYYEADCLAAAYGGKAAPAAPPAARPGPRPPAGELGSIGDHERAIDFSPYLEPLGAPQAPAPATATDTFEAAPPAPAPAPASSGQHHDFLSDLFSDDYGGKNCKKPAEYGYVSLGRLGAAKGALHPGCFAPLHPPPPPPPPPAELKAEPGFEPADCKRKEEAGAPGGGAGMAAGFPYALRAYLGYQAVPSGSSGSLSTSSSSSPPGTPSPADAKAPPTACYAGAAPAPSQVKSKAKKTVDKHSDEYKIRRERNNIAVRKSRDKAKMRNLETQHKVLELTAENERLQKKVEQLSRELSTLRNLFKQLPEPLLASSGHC
Method in brief: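 Endogenous C/EBPb-driven reporter transcripts measured in transfected human HepG2 cells at 24 h via RT-PCR and capillary electrophoresis of labelled fragments. Activity fitted in both directions relative to DMSO baseline.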

[3] = ATG_CMV_CIS: Attagene CIS-FACTORIAL HepG2 Assay for human CMV (Internal Marker) (AID 2282928); conditions: HepG2 CMV promoter reporter, transcription factor profiling; actives raise or lower the signal;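 further: endpoint acts as a background internal control marker rather than a target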
Method in brief: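 After transient transfection of HepG2 with reporter transcription units driven by cis-regulatory promoters, cells receive test chemical for 24 h. Labeled reporter amplicons, digested with HpaI, are sized and quantified by capillary electrophoresis against DMSO.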

[4] = ATG_AP_1_CIS: Attagene CIS-FACTORIAL HepG2 Assay for human Activator Protein 1 (AP-1) (AID 2282931); conditions: HepG2 Attagene cis-factorial AP-1 reporter mRNA; actives raise or lower the signal
Method in brief: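 Transient MRTU transfection of HepG2 → 24 h chemical treatment → RNA isolation, RT-PCR, 6-FAM labelling, HpaI digest → capillary electrophoresis. Fit: bidirectional, DMSO negative control.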

[5] = ATG_AP_2_CIS: Attagene CIS-FACTORIAL HepG2 Assay for human Activator Protein 2 (AP-2) (AID 2282932); conditions: HepG2 AP-2 cis-reporter, Attagene transcription factor profiling; actives raise or lower the signal
Method in brief: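 Step one: transient transfection of HepG2 with reporter transcription units. Step two: 24 h chemical exposure. Step three: RNA extraction, RT-PCR, labelled fragment analysis by capillary electrophoresis; DMSO serves as baseline.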

[6] = ATG_BRE_CIS: Attagene CIS-FACTORIAL HepG2 Assay for human Bone Morphogenetic Protein (BMP) Response Element (BRE) (AID 2282933); conditions: HepG2 BMP response element reporter, Attagene transcription factor profiling; actives raise or lower the signal
Method in brief: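 HepG2 cells transiently transfected with CIS reporter units (endogenous TF activity, BMP response element), dosed 24 h. Reporter mRNA quantified by RT-PCR, fluorescent labelling and capillary electrophoresis; bidirectional fit vs DMSO baseline.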

[7] = target: Retinoic acid receptor alpha (Homo sapiens) (UniProt P10276); test: ATG_DR5_RAR_CIS: Attagene CIS-FACTORIAL HepG2 Assay for human Retinoic Acid Receptor Alpha (RARE), DR5 submotif (AID 2282934); conditions: HepG2 Attagene cis-factorial RARE DR5 reporter, mRNA; actives raise or lower the signal;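 on AC50: reporter responds to endogenous RAR alpha beta and gamma in HepG2 not RARA alone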
Sequence of Retinoic acid receptor alpha (Homo sapiens) (P10276 whole entry, looked up): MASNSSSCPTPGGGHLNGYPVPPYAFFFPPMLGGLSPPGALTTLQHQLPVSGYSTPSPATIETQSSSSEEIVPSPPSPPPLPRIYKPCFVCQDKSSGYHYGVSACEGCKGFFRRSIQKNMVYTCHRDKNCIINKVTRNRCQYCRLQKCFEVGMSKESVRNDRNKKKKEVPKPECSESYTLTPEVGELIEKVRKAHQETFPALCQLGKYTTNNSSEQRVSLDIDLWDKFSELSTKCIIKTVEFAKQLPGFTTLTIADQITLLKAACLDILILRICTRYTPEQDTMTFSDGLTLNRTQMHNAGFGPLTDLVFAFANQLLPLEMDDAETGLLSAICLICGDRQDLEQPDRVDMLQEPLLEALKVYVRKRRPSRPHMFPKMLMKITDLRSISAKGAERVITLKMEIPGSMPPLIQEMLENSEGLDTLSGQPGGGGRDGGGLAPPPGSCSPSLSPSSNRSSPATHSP
Method in brief: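 Reporter transcripts from a DR5-regulated unit, measured via RT-PCR plus capillary electrophoresis, reflect endogenous RAR activity in transiently transfected human HepG2 liver cells. Exposure lasted 24 h; gain or loss of signal scored against DMSO.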

[8] = target: Transcription factor E2F1 (Homo sapiens) (UniProt Q01094); test: ATG_E2F_CIS: Attagene CIS-FACTORIAL HepG2 Assay for human E2F Transcription Factor 1 (AID 2282935); conditions: HepG2 Attagene cis-reporter, E2F reporter RNA transcripts; actives raise or lower the signal
Sequence of Transcription factor E2F1 (Homo sapiens) (Q01094 whole entry, looked up): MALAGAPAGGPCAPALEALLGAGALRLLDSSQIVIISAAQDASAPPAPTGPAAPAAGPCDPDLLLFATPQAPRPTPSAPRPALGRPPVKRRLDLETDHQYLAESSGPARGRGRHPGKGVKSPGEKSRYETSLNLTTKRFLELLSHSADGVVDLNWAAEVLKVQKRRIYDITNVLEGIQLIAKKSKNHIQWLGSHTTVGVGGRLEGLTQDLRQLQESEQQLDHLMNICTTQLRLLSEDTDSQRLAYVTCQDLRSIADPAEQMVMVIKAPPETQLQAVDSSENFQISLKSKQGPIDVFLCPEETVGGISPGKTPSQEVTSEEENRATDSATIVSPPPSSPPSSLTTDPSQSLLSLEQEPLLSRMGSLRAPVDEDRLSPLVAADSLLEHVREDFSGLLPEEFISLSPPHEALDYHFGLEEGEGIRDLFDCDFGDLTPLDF
Method in brief: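 Total RNA from 24 h-treated, reporter-transfected HepG2 cells undergoes DNase I treatment, oligo(dT) reverse transcription, PCR and 6-FAM primer extension before capillary electrophoresis.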

[9] = ATG_E_Box_CIS: Attagene CIS-FACTORIAL HepG2 Assay for human Enhancer Box (E-box) (AID 2282936); conditions: HepG2 E-box cis-reporter transcription, actives raise or lower the signal
Method in brief: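 DMSO served as negative control and baseline for bidirectional fitting. Human hepatoma HepG2 cells, transiently transfected with cis-reporter constructs, were dosed 24 h; reporter mRNA read by RT-PCR and capillary electrophoresis.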

[10] = ATG_M_61_CIS: Attagene CIS-FACTORIAL HepG2 Assay for M61 Transcription Factor (Internal Marker) (AID 2282937); conditions: HepG2 Attagene CIS-FACTORIAL M61 internal marker reporter; actives raise or lower the signal
Method in brief: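 Human liver HepG2, transient MRTU transfection (cis promoter elements), 24 h compound. Total RNA → oligo(dT) RT → PCR → FAM label → HpaI → CE. Internal background marker; bidirectional fitting, DMSO = baseline.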

[11] = ATG_EGR_CIS: Attagene CIS-FACTORIAL HepG2 Assay for human Early Growth Response 1 (EGR1) (AID 2282938); conditions: HepG2 Attagene CIS-FACTORIAL EGR reporter mRNA; actives raise or lower the signal
Method in brief: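 Transient transfection of human HepG2 with multiple cis-regulated reporter units, chemical exposure 24 h, total RNA isolated. Reverse transcription, PCR, fluorescent labelling and capillary electrophoresis quantify reporter transcripts; activity fitted bidirectionally against DMSO.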

[12] = ATG_M_19_CIS: Attagene CIS-FACTORIAL HepG2 Assay for M19 Transcription Factor (Internal Marker) (AID 2282939); conditions: HepG2 Attagene CIS-FACTORIAL M19 internal marker reporter; actives raise or lower the signal
Method in brief: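 HepG2 cells transiently transfected with cis-regulated multiplexed reporter units, dosed 24 h. Reporter mRNA quantified by RT-PCR and capillary electrophoresis; internal background marker fitted bidirectionally versus DMSO.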

[13] = ATG_ERE_CIS: Attagene CIS-FACTORIAL HepG2 Assay for Estrogen Response Element (ERE) (AID 2282940); conditions: HepG2 ERE cis-reporter, Attagene RNA transcript; actives raise or lower the signal
Method in brief: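 HepG2 cells transiently transfected with multiplexed cis-element reporter units, measuring endogenous transcription factor activity; ERE reporter mRNA quantified after 24 h exposure by RT-PCR, fluorescent labelling, HpaI digestion and capillary electrophoresis. Bidirectional change versus DMSO.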

[14] = target: Aryl hydrocarbon receptor (Homo sapiens) (UniProt P35869); test: ATG_Ahr_CIS: Attagene CIS-FACTORIAL HepG2 Assay for human Aryl Hydrocarbon Receptor (Ahr) (AID 2282930); conditions: HepG2 AhR cis-factorial reporter transcription; actives raise or lower the signal
Sequence of Aryl hydrocarbon receptor (Homo sapiens) (P35869 whole entry, looked up): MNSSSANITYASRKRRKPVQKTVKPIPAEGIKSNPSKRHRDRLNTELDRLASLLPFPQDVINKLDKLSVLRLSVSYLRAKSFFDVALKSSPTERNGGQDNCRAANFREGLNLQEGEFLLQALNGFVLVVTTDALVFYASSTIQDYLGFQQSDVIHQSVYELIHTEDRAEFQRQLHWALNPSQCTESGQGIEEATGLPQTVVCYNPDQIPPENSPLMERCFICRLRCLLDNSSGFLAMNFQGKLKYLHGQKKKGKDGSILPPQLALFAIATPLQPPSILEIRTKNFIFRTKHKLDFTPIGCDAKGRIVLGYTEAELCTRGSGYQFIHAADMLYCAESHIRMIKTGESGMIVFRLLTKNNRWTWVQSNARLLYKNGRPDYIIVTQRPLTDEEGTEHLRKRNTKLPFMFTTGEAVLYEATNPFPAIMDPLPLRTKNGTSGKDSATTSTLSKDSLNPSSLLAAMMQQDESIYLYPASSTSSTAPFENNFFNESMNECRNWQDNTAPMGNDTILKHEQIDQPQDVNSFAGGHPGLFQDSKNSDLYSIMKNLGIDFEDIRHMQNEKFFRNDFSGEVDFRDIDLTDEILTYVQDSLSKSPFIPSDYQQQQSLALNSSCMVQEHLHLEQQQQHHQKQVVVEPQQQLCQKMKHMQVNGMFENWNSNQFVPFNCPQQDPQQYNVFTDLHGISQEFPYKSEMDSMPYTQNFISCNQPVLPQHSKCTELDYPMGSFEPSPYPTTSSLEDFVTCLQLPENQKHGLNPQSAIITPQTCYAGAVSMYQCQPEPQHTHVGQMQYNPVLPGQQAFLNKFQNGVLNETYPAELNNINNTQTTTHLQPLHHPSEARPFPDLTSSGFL
Method in brief: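 Reporter mRNA levels, quantified by RT-PCR and fluorescent capillary electrophoresis, reflect endogenous AhR transcriptional activity in HepG2 cells carrying transfected cis-promoter reporter constructs. Readout at 24 h post-dose; gain or loss fitted against DMSO baseline.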

| Structure (SMILES) | outcome [1] | outcome [2] | outcome [3] | AC50 [4] | outcome [5] | outcome [6] | outcome [7] | AC50 [8] | outcome [9] | outcome [10] | outcome [11] | outcome [12] | AC50 [13] | outcome [14] | outcome [4] | outcome [8] | outcome [13] | AC50 [3] | AC50 [6] | AC50 [7] |
| --- | --- | --- | --- | --- | --- | --- | --- | --- | --- | --- | --- | --- | --- | --- | --- | --- | --- | --- | --- | --- |
| Cc1ccccc1OP(=O)(Oc1ccccc1C)Oc1ccccc1C | inactive | inactive | inactive | 17.5 µM (active) | inactive | inactive | inactive | 69.7 µM (active) | inactive | inactive | inactive | inactive | 3.04 µM (active) |  |  |  |  |  |  |  |
| CC1(C)COP(Oc2ccccc2)OC1 | inactive | inactive | inactive |  | inactive | inactive | inactive |  | inactive | inactive | inactive | inactive |  | inactive | inactive | inactive |  |  |  |  |
| O=C(Cc1ccccc1)OCCc1ccccc1 | inactive | inactive | inactive |  | inactive | inactive | inactive |  | inactive | inactive | inactive | inactive |  | inactive | inactive | inactive | inactive |  |  |  |
| CC(C)(C)c1ccc(CCOc2ncnc3ccccc23)cc1 | inactive | inactive | inactive |  | inactive | inactive | inactive |  | inactive | inactive | inactive | inactive |  | inactive | inactive | inactive | inactive |  |  |  |
| Cc1ccccc1OP(=O)(Oc1ccccc1)Oc1ccccc1 | inactive | inactive |  | 47.9 µM (active) | inactive |  |  | 57.2 µM (active) | inactive | inactive | inactive | inactive |  |  |  |  |  | 76.5 µM (active) | 64.2 µM (active) | 32 µM (active) |
| N#Cc1ccncc1 | inactive | inactive | inactive |  | inactive | inactive | inactive |  | inactive | inactive | inactive | inactive |  | inactive | inactive | inactive | inactive |  |  |  |
| CCOP(=S)(OCC)SCS(=O)(=O)C(C)(C)C | inactive | inactive | inactive |  | inactive | inactive | inactive |  | inactive | inactive | inactive | inactive |  | inactive | inactive | inactive | inactive |  |  |  |
| CCC(C)(C#N)N=NC(C)(C#N)CC (centres undefined) | inactive | inactive | inactive |  | inactive | inactive | inactive |  | inactive | inactive | inactive | inactive |  | inactive |  | inactive | inactive |  |  |  |
| CN(CCCC(O)c1cccnc1)N=O (centres undefined) | inactive | inactive | inactive |  | inactive | inactive | inactive |  | inactive | inactive | inactive | inactive |  |  | inactive | inactive | inactive |  |  |  |
| CN(C1CCCCC1)C1CCCCC1 | inactive | inactive | inactive |  | inactive | inactive | inactive |  | inactive | inactive | inactive | inactive |  | inactive | inactive | inactive | inactive |  |  |  |
